Compound activity: PubChem, National Center for Advancing Translational Sciences (NCATS)
D2 ag-1 – D2 dopamine receptor (human) agonism. activation, % at 2 µM. 0.53% of 340,000 active. HEK293 T-REx D2 cells, calcium flux agonist mode. P14416;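 active = activation over 3 SD above normal in the single-dose calcium agonist read, cut at about 30% in these data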
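Agonism scored from kinetic calcium signal (1 read/sec, 180 s) following compound pin transfer, after a 10 s baseline. Cells: HEK293 Trex line expressing inducible D2 receptor coupled to calcium, dye-loaded after overnight culture at 30 C.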
D2 antagonist – antagonists of human D2 dopamine receptor; P14416; 2% of 340,000 active; inhibition, % at 10 µM; HEK293 TREx D2 cells, calcium flux, dopamine EC80; in the data active = inhibition above about 30%; inactive = below that, where a call was filed
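In this primary screen, negative modulation is detected by tracking calcium flux after an EC80 dopamine challenge in inducible HEK293 T-REx D2 cells preexposed to test compound for 180 s.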
D2 PAM-1 – positive allosteric modulators of human D2 dopamine receptor | P14416 | DiscoveRx D2 beta-arrestin cells, luminescence, 90 min; 100% = 57 uM dopamine signal | potentiation, % (no concentration beside the values) | 0.23% of 360,000 active; in the data active = potentiation above about 50%; inconclusive = mostly about 30% to 49%
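PathHunter beta-arrestin assay in DiscoveRx D2 cells. Compounds were added with an EC20 of dopamine (50 nM final) for 90 min at 37 deg C. Luminescence was read 1 h after detection reagent, with 57 uM dopamine as the EC100 control.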
D2 ag-2 – human D2 receptor agonism in beta-arrestin assay; 0.084% of 360,000 active; DiscoveRx PathHunter D2 beta-arrestin, luminescence, 90 min; 100% = 57 uM dopamine signal; activation, % (test concentration not listed); P14416; in the data active = activation above about 40%; inconclusive = between about 15% and that limit
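DiscoveRx PathHunter D2 beta-arrestin cells (2,100/well) attached overnight, then compound-stimulated 90 min at 37 C in HBSS/10 mM HEPES/0.1% Tween-20 buffer; beta-galactosidase complementation read by luminescence after 1 h at ambient temperature. Dopamine 57 uM final (EC100) as control.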
D2 PAM-2 – D2 dopamine receptor (human) potentiation; 0.34% of 340,000 active; AID 485347; potentiation, % at 10 µM; P14416; HEK293 T-REx D2, calcium flux, EC20 dopamine potentiation;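 active = potentiation over 3 SD above the plate norm, cut at about 30% in these data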
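Cells plated with tetracycline inducer and held overnight at 30 C; calcium dye loaded 30–90 min at room temperature; baseline taken, compound added and read 180 s; EC20 dopamine then added and read 180 s.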
Anesthetic bind – candidate novel general anesthetic via apoferritin binding; P02791; apoferritin/1-aminoanthracene competitive binding, fluorescence; Potency, µM (titrated, usually from 77.5 µM), most hits filed as inhibitors; 0.074% of 350,000 active; AID 485281; note: nearly all actives have a fitted effect of over 20% in size
Target sequence (P02791 2-175 limits assumed): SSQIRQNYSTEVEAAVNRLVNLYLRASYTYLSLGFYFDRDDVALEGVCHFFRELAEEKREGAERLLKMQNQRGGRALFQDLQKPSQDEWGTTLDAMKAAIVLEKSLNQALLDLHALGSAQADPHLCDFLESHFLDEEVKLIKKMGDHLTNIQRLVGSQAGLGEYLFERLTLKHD
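In PBS, apoferritin at 10 uM is loaded with 1-AMA from a 50% saturated solution. After 10 min of compound exposure at ambient temperature, reduced 535 nm fluorescence indicates probe displacement.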
D3 ag – D3 receptor agonism confirmed, beta-arrestin readout; AID 720506; Potency, µM (doses to about 76.9 µM), hits mostly activators; 4% of 2,300 active; shares compounds with D2 ag-1; DiscoveRx D3 beta-arrestin cells, luminescence, 90 min; note: nearly all actives have a fitted effect of over 70% in size
Target sequence (P35462 whole entry, looked up): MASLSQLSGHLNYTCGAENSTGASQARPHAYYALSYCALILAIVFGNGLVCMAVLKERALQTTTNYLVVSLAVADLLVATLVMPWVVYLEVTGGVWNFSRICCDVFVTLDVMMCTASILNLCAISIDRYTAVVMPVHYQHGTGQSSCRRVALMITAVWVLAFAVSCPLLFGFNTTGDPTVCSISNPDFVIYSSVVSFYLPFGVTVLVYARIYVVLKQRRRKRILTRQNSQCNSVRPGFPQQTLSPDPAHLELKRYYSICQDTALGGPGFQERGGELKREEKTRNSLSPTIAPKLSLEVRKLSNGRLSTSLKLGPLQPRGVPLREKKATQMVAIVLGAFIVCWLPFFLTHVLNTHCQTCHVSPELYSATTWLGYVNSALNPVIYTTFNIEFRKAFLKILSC
D2 ag-3 – activates human D2 dopamine receptor in D3 counterscreen. shares compounds with D2 ag-1. DiscoveRx PathHunter D2 beta-arrestin, luminescence, 90 min; response scale: percent relative to full dopamine signal. Potency, µM (highest dose often 76.9 µM), actives largely listed as activators. 5.9% of 2,300 active; note: nearly all actives have a fitted effect of over 70% in size
Of the large screens only hits and unclear results are named; the others gave an inactive call (follow-up assays come after a bar, where shown). A selection: hits, their analogues and other compounds. The true share with any hit is near 2.5%. Unless noted, calls come from the whole dose curve; as a rule, active = well fitted curve in the direction sought with a large enough effect; inconclusive = small, poorly fitted or top-dose-only effect, or another doubt; inactive = no such curve, though single readings can be large; an effect the other way counts as inactive or inconclusive.

CCOC(=O)N1CCC(N2CCN(Cc3ccc(F)c(F)c3)C(CCO)C2)CC1 (stereo unspecified)	D2 ag-1 40 | D3 ag inactive | D2 ag-3 inactive
c1ccc(CCN2CN(CCCN3CCOCC3)c3nc4ccccc4n3C2)cc1	D2 ag-1 56 | D3 ag inactive | D2 ag-3 inactive
COc1ccccc1N1CCN(CC(O)COc2ccc3c(C)cc(=O)oc3c2)CC1 (stereo unspecified)	D2 antagonist 72, D2 ag-2 inconclusive | D3 ag inactive | D2 ag-3 inactive
Cc1nn(Cc2ccc(F)cc2)c(C)c1NC(=O)c1cc2ncc(Br)cn2n1	none
COc1cccc(OCC(O)CN2CCN(c3ncccn3)CC2)c1 (stereo unspecified)	D2 ag-1 78, D2 antagonist 69, D2 ag-2 inconclusive | D3 ag inactive | D2 ag-3 inconclusive
O=S(=O)(c1ccc(OCC(O)CN2CCN(c3ccccc3)CC2)cc1)N1CCOCC1 (stereo unspecified)	D2 ag-1 85, D2 antagonist 96, D2 ag-2 44 | D3 ag inconclusive | D2 ag-3 7.1µM
COc1ccc2c(c1)[nH]c1c(=O)n(Cc3ccco3)cnc12	D2 ag-1 32 | D3 ag inactive | D2 ag-3 inactive
CC(C)n1cnnc1SCC(=O)Nc1cccc(S(=O)(=O)N(C)c2ccccc2)c1	none
COc1ccc(NC(=O)C(c2ccc(C)cc2)N(C)C(=O)CNC(C)=O)cc1 (stereo unspecified)	none
CC1(C)C2([N+](=O)[O-])CN3CC1([N+](=O)[O-])CN(C2)C3c1ccc(O)c(O)c1 (stereo unspecified)	none | D3 ag inactive | D2 ag-3 inactive
COc1ccc(CCNC(=O)c2nonc2N)cc1OC	none
COc1cccc(CN2CCN(c3ncccn3)CC2)c1	D2 ag-1 93, D2 antagonist 95, D2 ag-2 55 | D3 ag inconclusive | D2 ag-3 0.63µM
CC(C)(C)OC(=O)NCCCCCc1nnc(SCc2cccc(F)c2)o1	none
Cc1cc(=O)oc2cc(OCC(O)CN3CCc4ccccc4C3)ccc12 (stereo unspecified)	none (no result: D2 ag-1, D2 antagonist, D2 PAM-2) | D3 ag inactive | D2 ag-3 inactive
COc1cccc(C(=O)NCCN2CCN(c3ccccc3)CC2)c1	none (no result: D2 ag-1, D2 antagonist, D2 PAM-1, D2 ag-2, D2 PAM-2) | D3 ag inconclusive | D2 ag-3 inactive
Cc1cccc(CN2CCC(C(=O)Nc3ccc(Oc4cccnc4)cc3)CC2)c1	Anesthetic bind inconclusive
Cc1ccc(CC(=O)O/N=C(\N)Cc2ccc([N+](=O)[O-])cc2)cc1	Anesthetic bind inconclusive
COc1ccc(-c2cc(C(F)(F)F)nc(N)n2)cc1	none
COc1cccc(OCC(O)CN2CCN(c3ccccn3)CC2)c1 (stereo unspecified)	D2 ag-1 73, D2 antagonist 91, D2 ag-2 inconclusive | D3 ag inconclusive | D2 ag-3 3.5µM
OC(COc1ccccc1)CN1CCN(c2ncccn2)CC1 (stereo unspecified)	D2 antagonist 39 | D3 ag inactive | D2 ag-3 inactive
CC(C)(C)c1ccc(C(=O)NC2(C(F)(F)F)NC(=O)N(CCc3ccccc3)C2=O)cc1 (stereo unspecified)	Anesthetic bind inconclusive (no result: D2 antagonist, D2 PAM-1, D2 ag-2)
O=C(c1ccc(F)cc1)N1CCCN(c2nc(-c3ccccc3)ns2)CC1	none
N=C(N)SCc1nc2ccccn2c1Br	none
Cc1ccc2c(c1)c1nnc(SCC(=O)N3CCN(c4ccc(F)cc4)CC3)nc1n2CC(=O)O	none
N#Cc1ccccc1NC(=O)CN1CCN(c2ccccn2)CC1	none
COc1ccc(OC)c(NC(=O)Cn2c(=O)oc3cc(S(=O)(=O)NCc4ccccc4)ccc32)c1	none (no result: D2 antagonist, D2 PAM-1, D2 ag-2)
CC(=O)c1ccc(OCC(O)CN2CCc3ccccc3C2)cc1 (stereo unspecified)	D2 ag-1 43 | D3 ag inactive | D2 ag-3 inactive
O=C(O)C1C2C=CC(C3CC23)C1C(=O)NCCc1ccccc1 (stereo unspecified)	D2 ag-1 31.6 | D3 ag inactive | D2 ag-3 inactive
O=C(Nc1ccccc1F)c1ccc(CN2CCN(c3ccccc3)CC2)cc1	D2 ag-1 85.1, D2 antagonist 80.9, D2 ag-2 inconclusive | D3 ag inactive | D2 ag-3 17.8µM
Cc1ccc(S(=O)(=O)N2CCC(C(=O)OC3CCOC3=O)CC2)cc1C (stereo unspecified)	none (no result: Anesthetic bind)
COCCn1c(=O)[nH]c2cc(C(=O)NCCN3CCN(c4cccc(Cl)c4)CC3)ccc2c1=O	D2 ag-1 59, D2 antagonist 87 | D3 ag inactive | D2 ag-3 inconclusive
Brc1ccc(Oc2ncc(CN3CCOCC3)s2)cc1	none
c1ccc(N2CCN(C3CCSC3)CC2)cc1 (stereo unspecified)	D2 ag-1 41 | D3 ag inactive | D2 ag-3 inactive
Nc1cc(=O)nc(SCC(=O)N2CCN(c3ccccc3)CC2)n1-c1ccc(F)cc1	none | D3 ag inactive | D2 ag-3 inactive
COc1ccc(CCNC(=O)CSC2=NS(=O)(=O)c3cc(Cl)ccc3N2)cc1OC	none (no result: Anesthetic bind)
O=C(CCCCCN1C(=O)C2C3C=CC(C3)C2C1=O)Nc1nccs1 (stereo unspecified)	Anesthetic bind inconclusive
COC(=O)C1=C(C)OC(N)=C(C#N)C1c1cccnc1 (stereo unspecified)	none
CCOC(=O)c1[nH]c2ccccc2c1NC(=S)Nc1ccccc1	D2 ag-2 inconclusive
COc1ccc(C)cc1NC(=S)N1CC(C)OC(C)C1 (stereo unspecified)	none (no result: D2 ag-1, D2 antagonist)
CN1CC2=Cc3ccccc3OC23Oc2ccccc2C=C3C1	D2 ag-1 59, D2 antagonist 64, Anesthetic bind inconclusive | D3 ag inactive | D2 ag-3 inactive
CCn1c(Cc2ccccc2)nnc1SCC(=O)NC1CCCC1	none
Cc1ccnc(NC(=O)CCCOc2cc(=O)n(C)c3ccccc23)c1	none
CCCCN(C)C(=O)C1CCN(CCCc2ccccc2)CC1	none | D3 ag inactive | D2 ag-3 inactive
Cc1[nH]c2ccccc2c1/C=N/Nc1ccc([N+](=O)[O-])cc1	none
COc1cccc(CN2CCN(Cc3cc4ccccc4[nH]3)CC2CCO)c1 (stereo unspecified)	D2 ag-1 31.5 | D3 ag inactive | D2 ag-3 inactive
CCN1CCN(c2ccc(S(=O)(=O)N3CCOCC3)cc2NC(=O)C(C)Oc2ccc(F)cc2)CC1 (stereo unspecified)	none (no result: Anesthetic bind) | D3 ag inactive | D2 ag-3 inactive
